TNF necrop inh – inhibitors of TNF-alpha induced necroptosis in Jurkat FADD-/- cells; Jurkat FADD-/- TNF necroptosis rescue, ATP luminescence, 24 h; 0 = TNF only, 100 = no-TNF cells; activation (protection from cell death), % at 10 µM; 220,000 tested, 0.068% active;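 active means activation, meaning protection from cell death, of at least 50% relative to plate controls; inactive means activation below 50%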;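 further: necroptosis triggered by 40 ng/mL TNF-alpha added together with compound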
zVAD death inh – L929 zVAD cell death inhibition | L929 zVAD necroptosis rescue, ATP luminescence, 24 h; with zVAD 60 µM | viability rescue, % at 10 µM | 220,000 tested, 0.38% active;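 active means activation, scaled between plate controls, above about 75%, limit read from the data; inactive means activation under that limit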;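 further: 0% = zVAD with DMSO and 100% = DMSO alone without zVAD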
HSF1 activator – increases HSF-1 driven luciferase reporter signal | NIH3T3-HGL HSF-1 luciferase reporter, MG132, 8 h; 100% = twice DMSO control signal | activation, % at 9 µM | 300,000 tested, 1.7% active;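 active means mean replicate activation of at least 50% with a set share of replicates each reaching 50%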;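 further: 0% = median of the neutral control wells and 100% = twice that signal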
Hsp70 activator – transcriptional activators of Hsp70 | HeLa Hsp70 promoter luciferase reporter, luminescence; scaled: vehicle 0, proteasome-inhibitor control 100% | activation, % at 10 µM | 200,000 tested, 0.04% active | AID 1203;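 active means activation above the mean across all tested compounds plus 3 SD, cutoff set per campaign, cut at about 5.5% in these data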;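 further: 100% = MG132 at 30 µM as the positive control and 0% = DMSO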
Numbers without * were called inactive; u = inconclusive; x = no result given. Hits are enriched below; roughly 1.9% of the tested compounds scored in any of these assays.

SMILES | TNF necrop inh | zVAD death inh | HSF1 activator | Hsp70 activator
COc1cc(OC)c(N(C)C(=O)CCNC(=O)Cn2cnc3ccccc3c2=O)cc1Cl | 1 | 2 | 5 | 0
O=C(c1ccccc1)C(CCC(CN1CCOCC1)C(=O)c1ccccc1)CN1CCOCC1 (centres undefined) | -11 | 3 | 86* | 0
COc1ccc(OCc2nnnn2-c2ccccc2)cc1 | -2 | 0 | 55* | 0
O=C1/C(=C/Nc2cccc([N+](=O)[O-])c2)CCc2ccccc21 | 1 | 1 | 73* | 0
NS(=O)(=O)c1ccc(CCNC(=O)c2ccc([N+](=O)[O-])s2)cc1 | x | x | 94* | x
c1csc(-c2cnc3ccccc3n2)c1 | 2 | 72 | 53* | 0
CCCOC1CCCN(C(=O)c2cc(COc3ccc(-n4cncn4)cc3)on2)C1 (centres undefined) | x | x | 60* | x
Cc1noc(C)c1COc1ccc(C(=O)NNC(=O)c2ccccc2O)cc1 | x | x | 12 | x
Cc1ccc2c(c1)N(CC(=O)NC1CCC(C)CC1)C(=O)c1cccnc1O2 (centres undefined) | x | x | -1 | x
CCOc1ccc(/C=N/NC(=O)C(C)N(c2ccc(OC)cc2)S(C)(=O)=O)cc1 (centres undefined) | -4 | 1 | 64* | 0
Cc1noc2ncnc(Sc3ccc(Cl)cc3)c12 | -8 | 0 | 72* | 0
COc1cc(/C=C(\C#N)C(N)=O)ccc1OS(=O)(=O)c1ccc(C)cc1 | 0 | 1 | x | -1
CC(=O)c1c(C)oc2ccc(NS(=O)(=O)c3ccc(C)cc3)cc12 | x | x | 15 | x
Cc1c(Br)cccc1NC(=O)c1sccc1-n1cccc1 | 1 | 1 | 21 | 0
COc1ccc(-c2csc3nc(-c4ccc(C)cc4)oc(=O)c23)cc1OC | -1 | 1 | -6 | 0
Cc1cc(OCc2cc(C(=O)N(C)C3CCOC3)no2)cc(C)c1Cl (centres undefined) | x | x | 64* | x
COc1ccc(CN(C(=O)c2cc3ccccc3oc2=O)C2CCS(=O)(=O)C2)cc1 (centres undefined) | 3 | 0 | 4 | x
O=C(NCC1CCCCC1)c1ccc(F)cc1Cl | x | x | 43 | x
Cc1cc(S(=O)(=O)Nc2ccc(C(=O)NCCCN3CCCC3=O)cc2)ccc1F | x | x | 14 | x
COc1cccc(-n2nnnc2SCC(=O)c2cc(OC)ccc2OC)c1 | 2 | -1 | x | 0
O=C(CSc1ccccn1)c1ccc(F)cc1 | 8 | 2 | 13 | 0
CC(C)CNS(=O)(=O)c1ccc(CCC(=O)Nc2ccc3c(c2)OCCO3)cc1 | -3 | 0 | -9 | -1
Cc1cccc(/C=C(\c2nc3ccccc3[nH]2)S(=O)(=O)c2ccccc2)c1 | -14 | 4 | 344* | 0
COC(=O)C(NNc1ccccc1C)(NC(=O)c1ccc(F)cc1)C(F)(F)F (centres undefined) | 0 | -1 | 80* | 0
CC1(C)CC(=O)C(C=Nc2ccc3cn[nH]c3c2)=C(O)C1 | -3 | -1 | 54* | -1
SMILES | TNF necrop inh | zVAD death inh | HSF1 activator | Hsp70 activator
N#Cc1c(N)n(C2OC(CO)C(O)C2O)c2ncnc(N)c12 (centres undefined) | x | x | 78* | x
c1ccc2cc(OCCCn3ccnc3)ccc2c1 | x | x | 17 | x
COc1cccc(CCNC(=O)C2CCC(=O)N(C3CC3)C2)c1OC (centres undefined) | x | x | 59* | x
CCOC(=O)c1snc(C(=O)NC2CCCCC2)c1N | 2 | 2 | 61* | 0
O=C(CCN1C(=O)C2CCCCC2C1=O)N1CCN(S(=O)(=O)c2ccccc2)CC1 (centres undefined) | x | x | -21 | x
Cn1c(=O)[nH]c(=O)c2c1nc(CN1CCN(Cc3ccccc3)CC1)n2CC(N)=O | 2 | 0 | 8 | 0
CCOC(=O)CC1COCCN1C(=O)c1cc(COc2ccc(F)cc2Cl)on1 (centres undefined) | x | x | 25 | x
c1csc(Cc2nc3ccccc3[nH]2)c1 | 65* | 14 | 0 | 0
Cc1ccc(C(=O)N/N=c2\sc3ccccc3n2C)cc1 | 0 | 1 | u | 0
Cc1ccc(N2CCN(CCc3nc4cc(NC(=O)c5ccco5)ccc4n3C)CC2)cc1 | -4 | 1 | 69* | 0
COCCCn1c(=O)c2ccccc2n(Cc2cc(C(=O)OC)ccc2OC)c1=O | x | x | 3 | x
COc1ccc2c(c1)c(C(=O)CNc1nc(C)cs1)c(C)n2C | 10 | 2 | 61* | 0
O=C(c1ccco1)n1nc(-c2ccc(Cl)cc2)nc1NCc1ccco1 | 0 | 1 | 9 | 0
O=C(O)C1C2CCC(O2)C1C(=O)Nc1ccc(OC(F)F)cc1 (centres undefined) | x | x | -9 | x
COC(=O)c1ccccc1NC(=O)Nc1cc(C)ccn1 | 0 | 0 | 24 | 0
Cc1cc(Oc2nc3ccccn3c(=O)c2/C=C(\C#N)C(=O)NC2CCS(=O)(=O)C2)ccc1Cl (centres undefined) | x | x | 60* | x
O=c1c2ccccc2nnn1CSc1ccccc1F | 6 | 0 | 82* | 0
O=c1c2ccccc2cnn1-c1ccc(Cl)cc1 | 0 | 0 | 32 | 0
CN(Cc1ccc(OC(F)F)cc1)C(=O)c1ccc2c(=O)n3c(nc2c1)CCC3 | x | x | 0 | x
O=C(COc1ccc(S(=O)(=O)N2CCOCC2)cc1)NCCN1CCOCC1 | x | x | -19 | x
CCOc1ccccc1NC(=S)N1CCC(NC(=O)C(C)(C)C)CC1 | 0 | 2 | -13 | 0
Cc1cccc(C(=O)NC(=S)Nc2cccc3nc(C)ccc23)c1 | x | x | 6 | x
Cc1ccccc1-n1ncc2c1CC(C)(C)CC2NC(=O)CCN1CCCCC1=O (centres undefined) | x | x | 5 | x
CC(CCCCC(=O)Nc1ccc(C(F)(F)F)cc1)NCCc1cnc[nH]1 (centres undefined) | x | x | -11 | 0
O=C(OC(C(=O)Nc1ccc([N+](=O)[O-])cc1Br)c1ccccc1)c1ccccc1 (centres undefined) | 76* | 0 | 3 | 0
SMILES | TNF necrop inh | zVAD death inh | HSF1 activator | Hsp70 activator
Cc1nc2ccccc2c(=O)n1Cc1ccco1 | 4 | 0 | -12 | x
O=C(COc1ccc(Cl)cc1Cl)N/N=C/c1ccc(OC2OC(CO)C(O)C(O)C2O)cc1 (centres undefined) | 1 | 1 | -7 | x
COc1cc(/C=c2\s/c(=C\C(=O)C(C)(C)C)[nH]c2=O)cc(OC)c1OC | -1 | 15 | 15 | 0
CC(C)N(Cc1nc(-c2ccccc2)no1)C(=O)CN(C)S(=O)(=O)c1ccc(Br)cc1 | -1 | 0 | 3 | 0
CCOCC(=O)N1CCN(c2ccccc2OC)CC1 | 0 | 3 | -8 | 0
COc1c(OC(C)=O)ccc(/C=C/c2ccc3cccc(OC)c3n2)c1[N+](=O)[O-] | -3 | 35 | 20 | 0
O=C(C[n+]1ccc(Cc2ccccc2)cc1)Nc1ccc([N+](=O)[O-])cc1Cl | 0 | 0 | 0 | 0
COc1c(OC(C)=O)ccc(/C=C/c2ccc3ccccc3n2)c1[N+](=O)[O-] | -12 | 11 | 65* | 1
N#CCCCN1C(=O)C(O)(CC(=O)c2ccc3c(c2)OCCO3)c2ccccc21 (centres undefined) | -1 | -1 | 26 | 0
COC(=O)c1cn(CCOc2ccc(C)cc2)c2ccccc12 | 3 | 1 | 100* | 0
CCOC(=O)c1c(S(=O)(=O)NCC(=O)NCc2cccc(C)c2)c(C)n(C)c1C | x | x | 5 | x
N#Cc1c(NC(=O)CSc2nnc(-c3ccccc3)o2)sc2c1CCCC2 | -1 | 0 | 76* | 0
O=C(CSc1ccc(F)cc1)Nc1ccccc1Br | 16 | 2 | 35 | 0
